Assay outcomes as filed in PubChem BioAssay.
KB-V1 MDR tox – kills drug-selected multidrug resistant KB-V1 cells; KB-V1 MDR cells viability, CellTiter-Glo, 72 h; Potency, µM (series often up to 46.1 µM), most hits filed as cytotoxic; 3.4% of 400,000 active; AID 1347076; note: potency is the fitted concentration of half-maximal effect; % is set by controls: 0 for no effect and ±100 for the full control effect; nearly all actives have a fitted effect of over 60% in size
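KB-V1, DMEM (no phenol red) + 10% FBS; cpd pin-transferred, titration series; 72 h, 37 degrees C; CellTiter-Glo, luminescence. Data normalized, curve-fit.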
SW480 rerep – inducers of DNA re-replication in SW480 colon cancer cells; Potency, µM (titrated, usually from 46.1 µM), inactives show at the top dose re-replication activation, most hits filed as activators; 1.8% of 340,000 active; SW480 DNA re-replication, Hoechst DNA content imaging, 48 h; AID 624297; note: potency is the fitted concentration of half-maximal effect; % of control where 0% means no effect; nearly all actives have a fitted effect of over 55% in size
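250 cells/well; 23 nL cpd via pin tool; 48 hr, 37 C, 5% CO2; Hoechst 40 min; imager read of total nuclear intensity, ex 405/em 500-530 nm.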
KB-3-1 cytotox – KB-3-1 parental cell cytotoxicity; 1.4% of 400,000 active; KB-3-1 viability, CellTiter-Glo ATP luminescence, 72 h; Potency, µM (titrated, usually from 46.1 µM), most hits filed as cytotoxic; note: potency is the fitted concentration of half-maximal effect; % is set by controls: 0 for no effect and ±100 for the full control effect; nearly all actives have a fitted effect of over 60% in size
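Viability of parental KB-3-1 cells, measured by CellTiter-Glo luminescence, followed a 72 h incubation at 37 °C with pinned compounds in phenol-red-free DMEM containing 10% FBS.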
MCF10A rereplic – induces DNA re-replication in MCF 10a normal breast cells | 2.9% of 350,000 active | MCF 10A DNA re-replication, Hoechst nuclear intensity, 48 h | Potency, µM (top dose mostly 46.1 µM), inactives show at the top dose activity, positive = re-replication, hits mostly activators; note: potency is the fitted concentration of half-maximal effect; % of control where 0% means no effect; nearly all actives have a fitted effect of over 50% in size
KCNH2 WT inh – blocks the wildtype human KCNH2 potassium channel; U2OS, BacMam KCNH2, thallium flux FluxOr; hits give low values; Q12809; AID 720551; activity change, % at 1.84 µM; 0.37% of 340,000 active;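 active = maximum activity change below -70%; inconclusive = maximum activity change between -70% and -50%; inactive = maximum activity change above -50%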; note: % is set by controls: 0 for no effect and ±100 for the full control effect
Target sequence (Q12809 whole entry, looked up): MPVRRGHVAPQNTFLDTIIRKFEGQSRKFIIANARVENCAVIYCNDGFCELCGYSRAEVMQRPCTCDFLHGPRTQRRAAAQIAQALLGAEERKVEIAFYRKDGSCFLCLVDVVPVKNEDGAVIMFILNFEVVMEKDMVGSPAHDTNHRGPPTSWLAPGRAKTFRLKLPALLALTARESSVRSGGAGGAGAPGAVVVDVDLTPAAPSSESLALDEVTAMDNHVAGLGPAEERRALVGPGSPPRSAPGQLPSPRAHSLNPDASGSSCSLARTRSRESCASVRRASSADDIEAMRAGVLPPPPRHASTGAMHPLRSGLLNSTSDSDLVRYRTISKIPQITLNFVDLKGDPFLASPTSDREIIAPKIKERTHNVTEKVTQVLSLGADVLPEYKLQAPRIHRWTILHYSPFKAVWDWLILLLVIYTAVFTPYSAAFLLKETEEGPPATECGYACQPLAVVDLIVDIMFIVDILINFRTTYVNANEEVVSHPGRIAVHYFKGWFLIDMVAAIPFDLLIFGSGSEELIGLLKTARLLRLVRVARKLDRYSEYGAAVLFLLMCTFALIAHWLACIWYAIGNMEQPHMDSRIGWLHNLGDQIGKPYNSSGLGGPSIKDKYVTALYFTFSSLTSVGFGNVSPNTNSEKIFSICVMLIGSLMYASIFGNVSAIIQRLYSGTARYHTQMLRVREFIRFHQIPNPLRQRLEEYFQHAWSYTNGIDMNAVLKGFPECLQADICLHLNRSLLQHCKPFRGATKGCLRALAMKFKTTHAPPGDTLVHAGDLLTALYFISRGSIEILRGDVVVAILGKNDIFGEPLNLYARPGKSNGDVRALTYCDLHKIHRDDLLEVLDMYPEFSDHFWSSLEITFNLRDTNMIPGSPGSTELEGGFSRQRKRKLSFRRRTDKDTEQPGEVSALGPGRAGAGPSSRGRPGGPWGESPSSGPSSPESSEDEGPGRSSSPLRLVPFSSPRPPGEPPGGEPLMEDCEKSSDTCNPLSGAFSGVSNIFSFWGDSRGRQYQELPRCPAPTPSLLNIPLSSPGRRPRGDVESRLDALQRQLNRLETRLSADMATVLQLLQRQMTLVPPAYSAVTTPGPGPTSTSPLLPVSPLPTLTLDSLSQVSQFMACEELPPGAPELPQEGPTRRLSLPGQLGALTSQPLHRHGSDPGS
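U2OS cells transduced with wild-type KCNH2 virus are loaded with FluxOr dye for 45 min, and thallium flux is measured in kinetic reads before and after stimulation buffer. Rate constants are normalized to DMSO controls.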
KCNH2 3.1 inh – inhibitors of human KCNH2 3.1 potassium channel isoform. U2OS KCNH2 3.1, thallium flux FluxOr; hits give low values. activity change, % (tested at about 1.8 µM). 0.95% of 340,000 active. AID 720553;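 active = maximum activity change below -70%; inconclusive = maximum activity change from -70% to -50%; inactive = maximum activity change above -50%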;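 note: thallium influx rate constant from kinetic fluorescence after stimulation buffer; % is set by controls: 0 for no effect and ±100 for the full control effect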
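Kinetic fluorescence (2 min after stimulation buffer) measures Tl+ influx through KCNH2 3.1 expressed by viral transduction in U2OS cells; the rate constant is normalized against DMSO controls serving as positive and negative references.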
Numbers without * were called inactive; i = inactive; u = inconclusive; x = no result shown; [ ] = another dose, or the depositor's remark. Most compounds without a hit are left out; they make up all but 7.6% or so of the library. Unless noted, calls come from the whole dose curve; as a rule, active = well fitted curve in the direction sought with a large enough effect; inconclusive = small, poorly fitted or top-dose-only effect, or another doubt; inactive = no such curve, though single readings can be large; an effect the other way counts as inactive or inconclusive.

SMILES	KB-V1 MDR tox	SW480 rerep	KB-3-1 cytotox	MCF10A rereplic	KCNH2 WT inh	KCNH2 3.1 inh
COc1ccc(C(=O)CSc2nnc(CNc3ccc(C)cc3C)n2Cc2ccco2)cc1	3.7µM*	0%	u	26%	11	-34
CCOc1cc(C(=O)Nc2ccc3c(c2)OCO3)ccc1OC(F)F	21µM*	-11%	i	-2%	4	27
CC(C)c1nnc(NC(=O)C2c3ccccc3Oc3ccccc32)s1	i	0%	i	28%	-3	-1
C=C(C)C(=O)Nc1nnc(-c2cccs2)s1	i	19%	i	10µM*	23	9
CC(C)(C)c1ccc(C(=O)O)c(C(=O)c2ccc(C(=O)O)cc2)c1	i	u	i	-6%	18	-16
O=C1CCCC(=O)C1=C1SCCCS1	i	u	i	u	-2	-12
CCOC(=O)c1nc2nc(-c3cccs3)cc(C(F)(F)F)n2n1	i	1%	i	-45%	-9	-6
COc1ccc(C2=CSC3=NCCN23)cc1Br	i	u	i	u	1	-7
Cc1ccc2c(=O)cc(C(=O)Nc3ccc(S(=O)(=O)Nc4nc(C)cc(C)n4)cc3)oc2c1	i	x	i	x	x	x
CCN(CC)CCNC(=O)Cc1nn(Cc2ccccc2)c(=O)c2ccccc12	i	2.3µM*	i	175%	58	3
Cc1oc(C(C)(C)C)cc1C(=O)N1CCN(C(c2ccccc2)c2ccccc2)CC1	i	u	i	12µM*	1	1
CSc1ncccc1C(=O)NCc1nnc2ccccn12	i	-4%	i	0%	-2	-6
CCOC(=O)CC(NC(=O)c1cc2ccccc2oc1=O)c1cccc([N+](=O)[O-])c1 (configuration not stated)	i	-1%	i	14%	7	4
O=C(COc1ccccc1[N+](=O)[O-])Nc1cc(-c2nc3cc(Cl)ccc3o2)ccc1Cl	i	x	i	x	x	x
COc1ccc(NC2CCCN(C(=O)CCC3=NNC(=O)CC3)C2)cc1 (configuration not stated)	i	-6%	i	1%	-1	-13
CNc1oc(/C=C/c2ccccc2)nc1C#N	i	u	i	21µM*	0	3
COc1ccc(-c2nn3c(-c4cc(C)[nH]n4)nnc3s2)cc1	i	x	i	x	x	x
Cc1nnc(SCCn2c(N3CCC(C)CC3)nc3c2c(=O)n(C)c(=O)n3C)s1	12µM*	-10%	u	14%	14	3
Cc1nnc(NCc2ccco2)c2ccccc12	i	1%[9.22 µM]	i	-4%	5	2
Cc1cc(C)c(C)c(OCCOCCN2CCN(C)CC2)c1	i	0%	i	21µM*	30	10
Cc1ccc(C(=O)N/C(=C/c2ccc(-c3cccc([N+](=O)[O-])c3)o2)C(=O)NC(C)C)cc1	3.7µM*	0%	i	20%	6	2
CN1CCc2c(OCC(=O)N3CCCc4ccccc43)cccc2C1=O	u	u	i	9%	-6	12
O=C(Cc1ccc(Br)cc1)NCc1ccccc1	4.6µM*	5.8µM*	5.8µM*	5.8µM*	-300*	1
CCc1cccc(C)c1NC(=O)CN1C(=O)NC(C)(CCC(C)C)C1=O (configuration not stated)	i	3%	i	-1%	-5	17
O=C(CCCn1c(=O)[nH]c2ccccc2c1=O)N1CCN(c2ccccc2)CC1	i	x	i	x	x	x
SMILES	KB-V1 MDR tox	SW480 rerep	KB-3-1 cytotox	MCF10A rereplic	KCNH2 WT inh	KCNH2 3.1 inh
NC(=O)CC(NC(=O)Cc1ccc(Cl)cc1)c1ccc(NCC2CC2)c([N+](=O)[O-])c1 (configuration not stated)	i	-7%	i	-14%	-194*	-42
COc1cccc(NC(=O)N2CCC(C(=O)Nc3ccc(C)cc3C)CC2)c1	15µM*	-5%	i	1%	-4	28
O=C(COC(=O)c1nc(Cl)ccc1Cl)c1ccccc1Cl	i	-1%	i	-1%	-1	-2
C1CCN2C[C@@H]3C[C@@H](CN4CCCC[C@H]34)[C@H]2C1	x	0%[20.6 µM]	x	0%[20.6 µM]	x	x
CC(NCC(=O)NCCc1ccc(S(N)(=O)=O)cc1)c1ccc(F)cc1 (configuration not stated)	i	26µM*	i	-5%	13	x
CCN(CC(=O)Nc1ccccc1OC)C(=O)c1cc(-c2ccccc2)nn1-c1ccccc1	i	u	i	u	-41	-2
O=C(NC(c1ccccc1)c1c(O)ccc2ccccc12)c1ccccc1Cl (configuration not stated)	21µM*	u	u	23µM*	-4	-22
N#CC1C=Cc2c(ccc3ccccc23)N1C(=O)c1ccccc1 (configuration not stated)	i	3.7µM*	0.46µM*	1.5µM*	6	-3
Cc1ccc(-c2nc3sc(C(N)=O)c(N)c3c3c2CCCC3)cc1	u	16µM*	i	5.2µM*	-23	5
O=C(NNc1ccccn1)C(c1ccccc1)c1ccccc1	i	7%	i	-4%	-14	2
O=C1/C(=C\c2c(NCCOCCO)nc3ccccn3c2=O)SC(=S)N1Cc1ccco1	u	-35%[1.84 µM]	i	9.2µM*	-17	4
CCn1cc(C2=NCC(C)O2)c2ccccc21 (configuration not stated)	i	u	i	9%	3	-2
C=CCNC(=O)Cc1c(OC)ccc2cc(Br)ccc12	21µM*	2%	u	-1%	-18	6
O=C(CN(C1CCCCC1)S(=O)(=O)c1ccc(Cl)cc1)NCc1ccncc1	i	2%	i	-5%	18	-11
CC(=O)Nc1cccc(-c2cc(NC(C)=O)c3ncc(-c4cccc(C(F)(F)F)c4)n3c2)c1	u	x	i	x	x	x
CCCCOc1ccccc1NC(=O)Cn1c(-c2nonc2N)nc2ccccc21	1.8µM*	u	4.6µM*	0.79µM*	6	-16
O=C(CCCSc1nc2ccccc2[nH]1)NCc1ccccc1Cl	16µM*	x	i	0%	-8	-2
Cc1ccc2[nH]c3c(=O)n(CC(=O)N4CCCCC4)ncc3c2c1	i	x	i	x	x	x
